Mtb FBA inh = inhibits M. tuberculosis FBA enzyme; P9WQA3; purified M. tuberculosis FBA, fluorescence read-out; inhibition, % at 1 µM; 360,000 compounds, 2.3% hits; in the data active = inhibition above about 27%;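 note: 0% = vehicle and 100% = reference inhibitor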
Target sequence (P9WQA3 whole entry, looked up): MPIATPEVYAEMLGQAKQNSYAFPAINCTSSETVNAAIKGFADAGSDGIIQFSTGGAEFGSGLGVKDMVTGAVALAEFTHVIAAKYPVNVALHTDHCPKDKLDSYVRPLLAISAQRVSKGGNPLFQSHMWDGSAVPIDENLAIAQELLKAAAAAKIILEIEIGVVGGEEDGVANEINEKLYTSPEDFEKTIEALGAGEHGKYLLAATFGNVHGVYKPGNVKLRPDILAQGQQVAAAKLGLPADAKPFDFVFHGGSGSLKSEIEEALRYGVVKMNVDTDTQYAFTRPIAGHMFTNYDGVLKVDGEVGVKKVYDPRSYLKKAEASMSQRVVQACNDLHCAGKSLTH
GDH-TPI counter = inhibits GDH-TPI coupling enzymes, artifact for Mtb FBA screen; GDH-TPI coupled enzyme counterscreen, NADH absorbance; inhibition, % at 4.8 µM; 360,000 compounds, 1.2% hits; in the data active = inhibition above about 30%;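 note: 0% = DMSO wells and 100% = wells lacking the enzyme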
Mtb UGM inh = blocks M. tuberculosis UGM enzyme. P9WIQ1. purified UGM, fluorescence polarization probe displacement. inhibition, % at 10 µM. 320,000 compounds, 0.06% hits. AID 504406; in the data active = inhibition above about 10%, passing the limit was not always enough
Rv3671c protease = inhibits the M. tuberculosis serine protease Rv3671c. AID 2606. 320,000 compounds, 0.048% hits. P9WHR9. inhibition, % at 5.96 µM; in the data active = inhibition above about 38%;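 note: extracellular domain of Rv3671c used as enzyme; 0% = enzyme with DMSO and 100% = no enzyme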
Mtb bLac sens = beta-lactam sensitization of Mtb H37Rv. 330,000 compounds, 0.27% hits. M. tuberculosis H37Rv growth with meropenem, percent inhibition. inhibition, % at 25 µM; call rule not given here;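 note: growth measured after seven days incubation then overnight dye step; 0% = bacteria only wells and 100% = bacteria with antibiotic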
RecA intein inh = blocks M. tuberculosis RecA intein splicing; cell-free RecA intein splicing, fluorescence; inhibition, % (concentration not given with the values); P9WHJ3; 290,000 compounds, 0.75% hits; AID 2221; in the data active = inhibition above about 30%;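 note: 0% = vehicle wells and 100% = reference inhibitor control wells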
Active calls of the source: *; i = inactive; / = no result given; + = active, no number. Sampled rows, rich in hits. Any-hit rate of the full collection: about 4%.

SMILES | Mtb FBA inh | GDH-TPI counter | Mtb UGM inh | Rv3671c protease | Mtb bLac sens | RecA intein inh
CCc1cc(=O)oc2c3c(cc(OCC(=O)NCc4ccncc4)c12)OC(C)(C)CC3 | + | 15.7 | -0.8 | 6.7 | -6.9 | /
COc1cc(NC(=O)Nc2nc(C(N)C3CCCCC3)cs2)cc(OC)c1OC (stereo not drawn) | -0.8 | 6.2 | / | / | / | /
C=CCn1c(=O)c(C#N)cc2c(=O)n3ccccc3nc21 | + | -0.9 | 1.4 | 2.1 | -11.1 | -1.2
CC(C)n1cc(-c2ccc(Cl)cc2)cc(C#N)c1=O | 3.5 | 8.2 | -1.6 | 5.0 | 33.5 | 5.0
COc1ccc(OC)c(S(=O)(=O)n2ccnc2C(C)C)c1 | 0.2 | 10.0 | 2.3 | -0.3 | 2.4 | -0.1
Cc1cc(C)cc(N(CC(=O)Nc2ccc(-c3nc4ccc(C)cc4s3)cc2)S(C)(=O)=O)c1 | 23.8 | 17.7 | -2.2 | -34.6 | 6.9 | -1.8
O=C(O)c1cc(N/N=C/c2ccc(N3CCOCC3)cc2)ccc1Cl | 2.3 | 68.8* | 0.1 | -1.4 | -7.8 | -5.0
Cc1c(OCC(=O)N2CCC(C(=O)O)CC2)ccc2c3c(c(=O)oc12)CCC3 | 14.8 | 24.5 | 2.1 | 11.0 | -12.2 | 4.8
O=C(c1[nH]c(C(F)(F)F)nc1-c1ccccc1)N1CCCN(Cc2ccc(F)cc2)CC1 | -0.9 | / | / | / | / | /
CN(C)CCNC(=O)Cn1ccc2cc(S(=O)(=O)N3CCCCCC3)ccc21 | 2.9 | -1.5 | -0.3 | -0.5 | -5.9 | -0.6
Cc1ccccc1S(=O)(=O)N1C[C@H]2[C@H]3C(=O)N(c4ccccc4)C(=O)[C@H]3CC(=O)[C@H]2[C@@H]1c1ccc(Cl)cc1 | -2.1 | / | / | / | / | /
COC(=O)CC1=NN(c2ccc(OC)cc2)C(=O)C1 | -4.9 | 8.0 | 2.7 | -55.6 | 0.9 | 72.3*
CC1OC(Oc2ccc3ccc(=O)oc3c2-c2c(O)ccc3cc(Oc4ccc5ccc(=O)oc5c4)c(=O)oc23)C(O)C(O)C1O (stereo not drawn) | 2.6 | 45.3* | 2.9 | -0.6 | 4.2 | -62.6
COc1ccc(NC(=O)N(C)C[C@H]2OCCCC[C@@H](C)Oc3ccc(NC(=O)c4ccccc4)cc3C(=O)N([C@H](C)CO)C[C@@H]2C)cc1 | -3.7 | 11.8 | / | / | / | /
O=C1CSC(c2ccccc2)N1c1cccnc1 (stereo not drawn) | 0.2 | 3.7 | 5.7 | 1.5 | 25.7 | -0.8
COc1ccc(NC(=O)Nc2nnc(Cc3ccc(F)cc3)s2)cc1 | 1.0 | 4.6 | -3.1 | / | 2.8 | 2.4
O=S(=O)(Nc1ccc(-c2nc3cccnc3s2)cc1)c1ccccc1F | + | 62.5* | 2.3 | -8.9 | -8.9 | -11.3
CC(=O)Nc1ccc(S(=O)(=O)Nc2ccccc2N2CCOCC2)cc1 | 5.9 | 5.4 | -1.7 | -15.5 | 10.0 | /
CC1(C(=O)NS(=O)(=O)c2ccc3ccccc3c2)CCN1C(=O)CC1CCCCC1 (stereo not drawn) | 0.0 | 2.2 | / | / | / | /
Cc1cccc(S(=O)(=O)N(C)C[C@@H]2OCc3cnnn3CCCC(=O)N([C@@H](C)CO)C[C@@H]2C)c1 | -1.2 | -1.4 | / | / | / | /
CC(=O)N(c1ccc(Cl)cc1)c1cn(C(C)=O)c2ccccc12 | 5.9 | 1.2 | -0.6 | 4.7 | -1.1 | -0.1
COc1ccc(C2NN=C(c3ccc(C)cc3)S2)cc1 (stereo not drawn) | 10.8 | 5.2 | -2.3 | 1.5 | 65.5 | 1.5
O=C(O)c1cccc(N2C(=O)c3ccc4c5c(ccc(c35)C2=O)C(=O)N(c2cccc(C(=O)O)c2)C4=O)c1 | -3.1 | 38.3* | 2.8 | -9.5 | -6.7 | -6.2
Cc1cc(C(=O)N/N=C/c2c(C)[nH]c3ccccc23)n[nH]1 | -0.6 | 55.9* | 3.9 | -0.3 | 4.9 | 0.6
O=[N+]([O-])c1ccccc1S(=O)(=O)Nc1cccc(-c2ccc(N3CCOCC3)nn2)c1 | 0.1 | 9.1 | / | -2.5 | -11.4 | -0.2
SMILES | Mtb FBA inh | GDH-TPI counter | Mtb UGM inh | Rv3671c protease | Mtb bLac sens | RecA intein inh
Cc1cc(N)n(-c2ccc(Cl)cc2)n1 | -5.5 | 4.8 | -0.2 | -3.8 | -2.3 | 0.3
O=C(O)c1cccc(Cn2c(Cl)c(/C=N/NC(=O)c3cc4ccccc4cc3O)sc2=O)c1 | -0.9 | 58.9* | -0.7 | 10.6 | -3.0 | -7.4
Cn1c(=O)n(C)c2cc(NC(=O)Cc3ccccc3[N+](=O)[O-])ccc21 | 2.4 | -5.1 | 1.4 | 3.4 | -0.4 | 1.4
CCCOc1ncnc2c1[nH]c1ccccc12 | 25.1 | 5.5 | -0.1 | 3.6 | 0.0 | -3.1
COc1ccc(-n2c3nc4ccccc4nc3c3c(=N)oc(C)nc32)cc1 | 12.7 | 18.2 | 5.1 | -14.1 | -4.3 | 72.5*
CCn1c(=O)c(=O)[nH]c2cc(C(=O)NC3CCCc4ccccc43)ccc21 (stereo not drawn) | 4.7 | 30.6* | -4.1 | -29.3 | 8.6 | /
Cc1cc2oc(C(=O)NCc3ccccc3)cc(=O)c2cc1C | 5.1 | 14.7 | -0.4 | 2.9 | 1.1 | -1.6
C[C@@H]1CN([C@@H](C)CO)C(=O)c2cc(Br)cnc2O[C@@H]1CN(C)Cc1ccc(Oc2ccccc2)cc1 | -2.3 | 6.2 | / | / | / | /
CN(C)c1ccc(/C=C/c2nc3ccccc3c(=O)n2-c2ccc(C(=O)O)cc2)cc1 | -7.5 | 20.0 | -15.7 | -13.2 | 1.3 | -8.2
COc1ccccc1C=NN=Cc1ccccc1OC | -2.5 | 30.7* | / | / | / | /
CN(C)S(=O)(=O)c1cccc(NC(=S)N/N=C/c2ccco2)c1 | 4.4 | 52.0* | -0.1 | 5.6 | -1.7 | -0.4
Cc1nc(CC(=O)c2c(C)cc(O)cc2O)cs1 | 0.3 | 36.8* | 0.8 | 0.7 | 7.8 | 0.6
O=[N+]([O-])c1ccc(Oc2cccc(F)c2)c2ccncc12 | -1.1 | 16.0 | -0.5 | -5.6 | -4.7 | 72.5*
CCOc1ccc(NC(=O)COC(=O)c2ccc(S(=O)(=O)N3CCOCC3)cc2)cc1 | -0.2 | -1.9 | -0.6 | 3.0 | 6.5 | /
COc1ccccc1/C=C/C(=O)NCC(=O)N=Nc1c(O)[nH]c2ccccc12 | 4.0 | 35.6* | 6.0 | -8.5 | 2.1 | -2.8
COc1cc(/C=C/c2nc3ccccc3c(=O)[nH]2)cc(Cl)c1O | -3.6 | 1.9 | -2.9 | -4.1 | 7.3 | /
COc1cc(OC)cc(-c2c(C#Cc3ccsc3)c3cc(-c4cccc5[nH]cc(C=O)c45)ccc3n2C)c1 | 6.4 | 32.3* | -3.3 | -6.3 | 0.8 | /
Cc1cc(=O)oc2cc(NC(=O)CCCC(=O)O)ccc12 | + | 19.1 | -0.6 | -8.4 | -10.0 | -0.1
CC(=O)Nc1ccc2c(COC(=O)[C@H](C)N3C(=O)C4CCCCC4C3=O)cc(=O)oc2c1 (stereo partly drawn) | + | 32.5* | 0.1 | 3.7 | -1.4 | -1.3
COc1ccc(CCNC(=O)c2cc3c(=O)n4ccccc4nc3n(CCCN3CCOCC3)c2=N)cc1 | 14.0 | 12.6 | -1.7 | -7.0 | 8.8 | -19.8
CC(=O)NC(=S)Nc1ccc(-c2nc3ccc(C)cc3s2)cc1 | 6.5 | 4.6 | 3.0 | -4.8 | 54.2 | -4.3
CCOc1cc(/C=N\NC(=O)c2ccc(C)nc2)cc([N+](=O)[O-])c1O | -10.2 | 49.2* | -0.5 | 10.6 | 36.5 | 0.9
Nc1ccc(-c2nc3cc(N)ccc3n2CCO)cc1 | + | 14.1 | -0.1 | -4.0 | -13.1 | -3.0

Source: PubChem BioAssay
